Among all 360,000 compounds or so, about 10,000 (2.8%) were called active. Another 4% or so got no clear call; they are omitted. The entries come from a sample that favours actives as a whole. Values without a mark were called inactive. The call rests on the fitted dose curve; in most records, active means well fitted inhibition curve with a large enough effect; inconclusive means small, poorly fitted or top-dose-only effect; inactive means flat fitted curve, though single readings scatter.
On the % scale 0 is the no-effect control and ±100 the full control effect; potency means the concentration at half of the fitted maximal effect.

The target of the experiment is Serine/threonine-protein kinase PLK1 (Homo sapiens) (UniProt P53350). Kind of experiment: qHTS for Inhibitors of PLK1-PDB (polo-like kinase 1 - polo-box domain): Primary Screen. Further: nearly all actives have a fitted effect of over 65% in size. On max response, negative = inhibition: series mostly up to about 57 µM. Particulars: Plk1 PBD binding of FITC phosphopeptide, fluorescence polarization.
Serine/threonine-protein kinase PLK1 (Homo sapiens), sequence (P53350 whole entry, looked up, the tested form may be a part): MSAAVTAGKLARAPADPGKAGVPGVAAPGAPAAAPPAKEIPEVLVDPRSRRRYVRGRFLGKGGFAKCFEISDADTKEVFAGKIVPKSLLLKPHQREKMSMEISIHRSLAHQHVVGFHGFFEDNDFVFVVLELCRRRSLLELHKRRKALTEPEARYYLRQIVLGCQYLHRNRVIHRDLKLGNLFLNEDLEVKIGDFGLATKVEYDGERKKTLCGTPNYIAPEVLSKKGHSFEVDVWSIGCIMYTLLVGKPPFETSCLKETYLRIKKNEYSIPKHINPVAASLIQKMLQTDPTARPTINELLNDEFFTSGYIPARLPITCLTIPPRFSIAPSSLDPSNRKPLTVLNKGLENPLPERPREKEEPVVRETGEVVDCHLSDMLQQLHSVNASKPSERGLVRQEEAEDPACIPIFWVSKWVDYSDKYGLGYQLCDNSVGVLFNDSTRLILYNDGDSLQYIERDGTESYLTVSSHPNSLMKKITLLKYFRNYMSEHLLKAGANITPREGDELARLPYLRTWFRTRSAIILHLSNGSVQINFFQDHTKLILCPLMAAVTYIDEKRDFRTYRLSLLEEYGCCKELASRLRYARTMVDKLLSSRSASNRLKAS
`Nc1c(C(=O)O)cnn1-c1ccccc1`: the Potency was 23.8 µM (active).

With `C[C@H](CO)N1C[C@H](C)[C@@H](CN(C)C(=O)C2CCCCC2)OCc2cnnn2CCCC1=O`, the max response, negative = inhibition was -18.4%.

Take `C[C@H]1CN([C@@H](C)CO)C(=O)c2cc(Br)cnc2O[C@H]1CN(C)S(=O)(=O)c1cccs1`: the max response, negative = inhibition is -9.15%.

Regarding `Cc1cccc(N(CC(=O)N2CCCC2)S(C)(=O)=O)c1C`, the max response, negative = inhibition was -8.37%.

For the compound `CCC(C(=O)NCc1cccnc1)n1nc(C)c2sc3ccccc3c2c1=O` (configuration not stated), the Potency was 26.7 µM (active).

Turning to `CN1CCN(C(=O)c2ccc(-c3cc4nc(NCc5cccnc5)n(C)c(=O)c4s3)cc2)CC1`, the max response, negative = inhibition is -24.5%.

Take `COC(=O)[C@]12CCCCC=C1N(CCC1=CCCCC1)C(=O)[C@H](CC(=O)N1CCSCC1)C2`: the max response, negative = inhibition is -4.1%.

Take `CC(C)CN1CCC1(C)C(=O)Nc1ccc(OC(F)F)cc1` (configuration not stated): the max response, negative = inhibition is -0.833%.

Take `CCc1nc2ccc(C(=O)N(C)CCN(C)C)cn2c1N(CC)CCOC`: the max response, negative = inhibition is -14.3%.

For `C#CCOc1ccc(/C=C2/C(=O)NN(c3ccccc3)C2=O)cc1OC`, the Potency was 18.9 µM (active).

As for `Cc1ccc(CC2(C)C(=O)Nc3ccc(OC(F)(F)F)cc32)cc1` (configuration not stated), the max response, negative = inhibition was 0.395%.

Regarding `CC(C)CCC(=O)Nc1cc(S(=O)(=O)N2CCOCC2)ccc1N1CCCC1`, the max response, negative = inhibition was -0.0205%.

Regarding `CCOc1ccc(NS(=O)(=O)c2ccc(C(=O)NCC3CCCO3)cc2)cc1` (configuration not stated), the max response, negative = inhibition was 1.53%.

Turning to `O=C(Oc1ccc(C(=S)N2CCOCC2)cc1)c1ccc(F)cc1`, the Potency is 21.2 µM (active).

On to `O=C(Nn1cnnc1)c1ccc([N+](=O)[O-])cc1`, for which the max response, negative = inhibition is -3.8%.

On to `COc1cc(CNc2ncnc3c2ncn3[C@H]2CN(Cc3cccs3)C[C@@H](CO)O2)cc(OC)c1OC`, for which the max response, negative = inhibition was -6.55%.

On to `Cc1nn(C(C)C(=O)NCCC2=CCCCC2)c(=O)c2nn(-c3ccccc3)c(C)c12` (configuration not stated), for which the max response, negative = inhibition is -7.54%.

Consider `OC[C@@H]1CN(Cc2ccc(F)cc2)C[C@H](n2cnc3c(NC4CCCC4)ncnc32)O1`, for which the max response, negative = inhibition is -5.68%.

With `COc1cccc(CNC(=O)[C@@H]2CCCN2C(=O)[C@@H]2CCCN2C(=O)c2ccccc2)c1`, the max response, negative = inhibition was -5.85%.

With `O=C(NCc1ccc(F)cc1)c1cc(C2CCCCN2C(=O)C2CCCCC2)on1` (configuration not stated), the max response, negative = inhibition was 2.6%.

As to `C=CCN1CCN(c2ccncc2S(=O)(=O)N2CCN(C)CC2)CC1`, the max response, negative = inhibition was -10.5%.

Consider `COc1ccccc1CNC(=O)c1cc(-c2cc(F)ccc2OC)n[nH]1`, for which the max response, negative = inhibition was -1.03%.

On to `O=C(NCc1ccccc1)C(c1ccc(F)cc1)N1CCN(C(=O)C2CCCO2)CC1` (configuration not stated), for which the max response, negative = inhibition is 1.19%.

Regarding `COc1cccc(NC(=O)Cn2cnc3sc(C)c(S(=O)(=O)N4CCN(C)CC4)c3c2=O)c1`, the Potency was 8.44 µM (active).

Consider `Cc1c(C(=O)NCc2ccc(C#N)cc2)sc(=O)n1Cc1ccc(C(=O)N(C)C)cc1`, for which the max response, negative = inhibition is -10.6%.

Take `CC(C)C[C@@H]1Cc2[nH][nH]c(=O)c2[C@H](CCc2ccccc2)O1`: the max response, negative = inhibition was -16.3%.

As for `CCOC(=O)c1c(NC(=O)C2(C)Cc3ccccc3C(=O)O2)sc2c1CCCC2` (configuration not stated), the Potency was 23.8 µM (active).

For `COC(=O)c1ccc2nc(C3CCCCC3)c(Cc3cccc(F)c3)n2c1`, the max response, negative = inhibition is -6.81%.

In the case of `O=C(NC1CCCC1)C1c2ccccc2OCC(=O)N1CC(F)(F)F` (configuration not stated), the max response, negative = inhibition is -3.82%.

In the case of `OC[C@@H]1CN(Cc2ccc(Cl)cc2)C[C@H](n2cnc3c(NCc4ccncc4)ncnc32)O1`, the max response, negative = inhibition is -6.44%.

Regarding `CN(C(=O)c1ccccn1)c1nnc(-c2ccccn2)s1`, the max response, negative = inhibition is 1.77%.

In the case of `CC(=O)Nc1cc(-c2ccccc2F)cn2c(-c3cccc(C(F)(F)F)c3)cnc12`, the max response, negative = inhibition was -1.88%.

Regarding `COc1ccc2cc1Oc1ccc(cc1)C[C@H]1c3cc(c(OC)cc3CCN1C)Oc1c(O)c(OC)cc3c1[C@H](C2)N(C)CC3`, the max response, negative = inhibition was -6.01%.

As for `COc1ccc(C2CC(c3cccc(OC)c3)=NN2c2ccc(S(N)(=O)=O)cc2)cc1` (configuration not stated), the max response, negative = inhibition is -4.37%.

As to `O=C1NC(O)CCN1C1CC(O)C(CO)O1` (configuration not stated), the max response, negative = inhibition is -1.57%.

With `COC(=O)c1ccc2nc(-c3cccc(Br)c3)c(Cc3ccc(OC)cc3C)n2c1`, the max response, negative = inhibition was -4.35%.

Take `CCc1cccc(C)c1NC(=O)CSc1nnc(-c2ccco2)n1N`: the max response, negative = inhibition is -0.459%.

`CSC1=NN(c2ccccc2)CN(c2ccccc2)N1C`: the max response, negative = inhibition is 3.5%.

As for `CN(C(=O)CN1CCN(c2cc(-c3ccc(OCc4ccccc4)cc3)ncn2)CC1)c1ccccc1`, the max response, negative = inhibition was 2.08%.

For `CCCCC[C@H](C)N1C[C@@H](COCc2ccccc2)Oc2cc(N3CC[C@@H](N(C)C)C3)ccc2S1(=O)=O`, the max response, negative = inhibition was 4.46%.

As to `Nc1ccc(S(=O)(=O)Nc2nccc(/C=C/c3ccc(Br)s3)n2)cc1`, the Potency is 9.47 µM (active).

`O=C(CCNS(=O)(=O)c1ccccc1C(F)(F)F)NCc1ccc2c(c1)OCO2`: the max response, negative = inhibition was -4%.

Consider `CCn1c(SCC(=O)Nc2ccc(S(=O)(=O)Nc3onc(C)c3C)cc2)nnc1-c1ccccc1`, for which the max response, negative = inhibition was 3.27%.

For the compound `COc1ccc(C(=O)C2CCCN(C(=O)c3ccc(OC)o3)C2)c(C)c1` (configuration not stated), the max response, negative = inhibition was -27.3%.

As to `CSCCC(C(=O)NC(C)(C)C)n1c(-c2ccccc2)nc2ccccc21` (configuration not stated), the max response, negative = inhibition is -11.3%.

Consider `N#CCCN(C(=O)Nc1ccc(Cl)c(Cl)c1)C1CCCCC1`, for which the max response, negative = inhibition was 9.26%.

Turning to `Cn1c(Cc2cccc3ccccc23)nnc1SCC(=O)N1CCN(c2cccc(Cl)c2)CC1`, the Potency was 29.9 µM (active).

In the case of `Cc1cc(O)ccc1-c1cc(C(=O)NCc2cc(C(F)(F)F)cc(C(F)(F)F)c2)[nH]n1`, the max response, negative = inhibition is 3.49%.

Turning to `O=C(Nc1ccc(F)cc1)Nc1nnc([C@H]2C[C@H](O)[C@@H](CO)O2)s1`, the max response, negative = inhibition is 3.58%.

On to `C[C@H]1CN([C@@H](C)CO)C(=O)c2cc(-c3ccccc3F)cnc2O[C@H]1CN(C)C(=O)C1CCOCC1`, for which the max response, negative = inhibition was -20.8%.

As to `O=C(/C=C/c1cc2c(cc1Br)OCO2)NCc1ccc(Cl)cc1`, the max response, negative = inhibition was -5.95%.

Turning to `CCOC(=O)C1=CC[C@@H](c2ccccc2)N(S(=O)(=O)c2ccc(C)cc2)[C@H]1c1ccc(CC)cc1`, the max response, negative = inhibition was -1.73%.

On to `CCCCN(C=O)c1c(CC)nc2c(OCCC3CCCCC3)cccn12`, for which the max response, negative = inhibition was -1.3%.

On to `Nc1ncnc2c1ncn2[C@@H]1O[C@H](C(=O)NCC(F)(F)F)[C@@H](O)[C@H]1O`, for which the max response, negative = inhibition is -5.72%.

On to `CCn1c(SCC(=O)N/N=C/C=C/c2ccccc2[N+](=O)[O-])nnc1-c1ccccc1`, for which the Potency was 23.8 µM (active).

Take `CC1(C)OC(=O)C2=C(C[C@@H](C3CCCC3)O[C@@H]2c2ccc(Cl)cc2)O1`: the max response, negative = inhibition is 2.05%.

For `CCCCOC(=O)Cn1c(=N)n(CCN(CC)CC)c2ccccc21`, the Potency is 21.2 µM (active).

As to `COc1ccc(C(=O)N2CCC(C(=O)Nc3cccc(C)c3)CC2)cc1OC`, the max response, negative = inhibition is -1.21%.

In the case of `Cc1cc(C)c(-c2c(O)c3ccccc3n(C)c2=O)c(C)c1`, the max response, negative = inhibition is -5.02%.

With `COc1cc(N2C(=O)CSC2=S)cc(OC)c1OC`, the max response, negative = inhibition was -18.2%.

`Cc1ccccc1OC(=O)Cn1c(C(F)(F)F)nc2ccccc21`: the Potency was 15 µM (active).

In the case of `Cc1ccccc1C1=N/C(=C/c2cccnc2)C(=O)O1`, the max response, negative = inhibition is -12.6%.
